# This is a sample that favours compounds with a hit; in the whole collection about 3.5% have one here.
# SKN-1 inh: blocks SKN-1 activity in C. elegans. hit rate 0.49% among 360,000. inhibition, % at 21.8 µM. C. elegans VP596 Pgst-4::GFP/RFP ratio, acrylamide-induced, 24 h. AID 624304;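 active means interference check ratio from 0.5 to 1.5 plus GFP to RFP signal ratio inhibition reaching or exceeding a fixed threshold, cut at about 30% in these data, passing the limit was not always enough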
# M1 antag: antagonists of human M1 muscarinic receptor | P11229 | CHO-K1 hM1, Fluo-8 calcium fluorescence, ACh EC80 antagonist | inhibition, % at 3 µM | hit rate 1.3% among 360,000 | AID 588852;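 active means percent inhibition above its own plate's cutoff, namely the mean of that plate's compound wells plus 3 SD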;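 further: peak over basal fluorescence ratio during 140 s after agonist addition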
# M1 PAM: human CHRM1 positive allosteric modulation; CHO-K1 hM1, Fluo-8 calcium fluorescence, ACh EC20; 0% = ACh EC20, 100% = maximal ACh; activation, % at 3 µM; hit rate 0.088% among 360,000; AID 588819; in the data active means activation above about 19%, passing the limit was not always enough
# Myeloid diff MLP: compounds promoting myeloid differentiation. ER-HoxA9 myeloid progenitors, lysozyme-GFP differentiation, flow cytometry. calls only at 10 µM. hit rate 1% among 360,000. AID 624256;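 active means normalized GFP-positive differentiation at or above the plate's own cutoff, the solvent-only control mean plus 3 SD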;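 further: cells exposed to compound for four days before flow analysis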
# ATG4B inh: blocks human ATG4B protease cleavage of LC3 substrate | ATG4B cleavage of LC3-PLA2, NBD-HPC fluorescence, 1 h | inhibition, % at 8.33 µM | hit rate 0.51% among 340,000 | AID 504462; in the data active means inhibition above about 40%
# Target sequence (Q9Y4P1 whole entry, looked up): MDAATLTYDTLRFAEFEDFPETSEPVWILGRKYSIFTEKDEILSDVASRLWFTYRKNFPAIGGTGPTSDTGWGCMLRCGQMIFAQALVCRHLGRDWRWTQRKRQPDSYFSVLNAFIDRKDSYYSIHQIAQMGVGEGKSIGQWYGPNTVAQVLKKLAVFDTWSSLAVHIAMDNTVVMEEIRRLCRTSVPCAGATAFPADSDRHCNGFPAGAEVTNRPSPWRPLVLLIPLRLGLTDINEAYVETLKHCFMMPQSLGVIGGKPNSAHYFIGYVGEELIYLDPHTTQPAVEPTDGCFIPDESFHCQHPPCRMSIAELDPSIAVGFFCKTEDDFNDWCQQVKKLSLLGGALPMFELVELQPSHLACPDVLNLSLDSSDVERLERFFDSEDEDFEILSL
# M1 ag: activates human CHRM1 receptor | hit rate 0.33% among 360,000 | activation, % at 3 µM | AID 588814 | CHO-K1 hM1, Fluo-8 calcium fluorescence, agonist mode; 0% DMSO, 100% acetylcholine EC100;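 active means activation above the run's mean compound activation plus 3 SD, cut at about 16% in these data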;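 further: peak over basal fluorescence ratio within a 140 s kinetic read after compound addition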
# Myeloid diff CP1: compounds promoting myeloid differentiation. shares compounds with Myeloid diff MLP. ER-HoxA9 myeloid progenitors, GFP/Mac1 double-positive flow. calls only. hit rate 2% among 2,300. AID 651706;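 active means share of green or green-and-red cells above 9 and 9% in run 1 or 4 and 3% in run 2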
# GFP autofluor: compound fluorescence in myeloid differentiation counter-screen; ER-HoxA9 myeloid progenitors, no estrogen, GFP autofluorescence flow cytometry; vehicle wells 0%, positive control 100%; fluorescence response, % (no concentration beside the values); shares compounds with Myeloid diff MLP; hit rate 7.4% among 2,300;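 active means over 5% cells positive for green fluorescent reporter, or over 2% positive for both it and APC stain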
# Calls only; - = inactive; ? = inconclusive; . = no result given; + = active, no number.
SMILES,SKN-1 inh,M1 antag,M1 PAM,Myeloid diff MLP,ATG4B inh,M1 ag,Myeloid diff CP1,GFP autofluor
CN1CCc2c(sc(/N=C/c3cccs3)c2C(N)=O)C1,-,-,-,-,-,-,-,-
COc1cccc(-c2c(NC(=O)c3ccco3)n(-c3ccc(C)cc3)nc(C)c2=O)c1,-,-,-,+,-,-,-,-
O=C(NC1CCCCC1)c1cccc2c1C(=O)c1ccc(N3CCC(Cc4ccccc4)CC3)cc1S2(=O)=O,-,-,-,+,-,-,-,-
C/C(=N\NC(=O)c1cccc(N/N=C(\C)c2ccco2)c1)c1ccco1,-,-,-,-,-,-,.,.
CCCCCCCCCCCn1nnnc1N,-,-,-,-,-,-,.,.
C[C@H](O)[C@@H]1CN2CCc3c([nH]c4ccccc34)[C@@H]2C[C@@H]1N(C)C(=O)Nc1cccc2ccccc12,-,-,-,-,.,-,-,-
Clc1ccc(-c2cn3ccccc3n2)cc1,-,-,-,-,-,-,.,.
O=C(Nc1cccc(C(F)(F)F)c1)Nc1ccc2[nH]c(=O)[nH]c2c1,-,-,-,?,-,-,.,.
Cc1ccc(S(=O)(=O)N(C)Cc2cc3ccccc3[nH]c2=O)cc1,-,-,-,-,-,-,-,-
Nc1ncnc(N)c1N=Nc1ccccc1,-,-,-,-,-,-,.,.
COc1ccc(CS(=O)(=O)/C(Cl)=C(/Cl)C(=O)Nc2ccc(OC)nc2)cc1,-,-,-,?,-,-,.,.
Nc1ncnc(Nc2c(F)cccc2F)n1,-,-,-,-,-,-,.,.
CCOC(=O)C1CCN(CCC(=O)Nc2ccccc2Cl)CC1,-,-,-,-,-,-,-,-
CC(C)N(C(=O)[C@H]1C[C@H](CC(=O)NCc2cccc(C(F)(F)F)c2)C(=O)N2CCc3c([nH]c4cc(-c5ccco5)ccc34)[C@]12C)C(C)C,-,-,-,?,-,-,-,-
COc1cc(C(=O)NCCC(=O)NCc2c(F)cc(F)cc2F)cc(OC)c1OC,-,-,-,-,-,-,-,-
CCN(CC)c1ccc(C2C(C(=O)OCCOC)=C(C)NC3=C2C(=O)CCC3)cc1 (centres undefined),-,-,-,-,-,-,.,.
Cc1cc(C)c(S(=O)(=O)NCc2cn3ccccc3n2)c(C)c1,-,-,-,?,-,-,.,.
COc1ccc(NC(=O)CCC(=O)N2CCOCC2)c([N+](=O)[O-])c1,-,-,-,-,-,-,.,.
N#Cc1cccc(C(=O)Nc2ccccc2C(=O)NC2CC2)c1,-,-,-,-,-,-,.,.
CCCc1nnc(NC(=O)c2cc3ccccc3oc2=O)s1,-,-,-,-,-,-,.,.
COC(=O)[C@@]1(Cc2ccc(F)cc2)[C@H]2c3cc(C(=O)N(C)C)n(CCCNc4ncc(C(F)(F)F)cc4Cl)c3C[C@H]2CN1C(=O)c1ccccc1,-,.,.,-,.,.,.,.
O=[N+]([O-])c1ccc(O)c(CN2CCCCCC2)c1,-,-,-,-,-,-,-,-
NCCc1nnc(SCc2c(F)cccc2Cl)o1,-,-,-,-,-,-,.,.
CC1=CC(C)(C)n2c(O)c(N=NC(N)=S)c3c(C)c(C)cc1c32,-,-,-,-,-,-,.,.
COC(=O)c1ccc(CO/N=C/c2ccc(OC)cc2)o1,-,-,-,-,-,-,.,.
SMILES,SKN-1 inh,M1 antag,M1 PAM,Myeloid diff MLP,ATG4B inh,M1 ag,Myeloid diff CP1,GFP autofluor
COc1ccc(-c2nn(-c3ccccc3)cc2/C=N/NC(=O)c2cccc(S(=O)(=O)Nc3ccccc3OC)c2)cc1,-,-,-,-,-,-,.,.
COC(=O)c1ccccc1NC(=O)Oc1ccc(F)cc1,-,-,-,-,-,-,-,-
Cc1cccc(CNc2ncc(-c3cccc([N+](=O)[O-])c3)n2C)c1,-,-,-,-,-,-,-,-
CS(=O)(=O)N(Cc1ccc(Cl)cc1)c1ccc(C(=O)NCCSc2ccccn2)cc1,-,-,-,+,-,-,-,-
Cc1ccc(S(=O)(=O)N(Cc2cc3cccc(C)c3[nH]c2=O)c2ccccc2)cc1,-,-,-,+,-,-,-,-
CCCCCNC(=O)C(c1ccc(C#N)cc1)n1c(=O)c(-c2ccco2)nc2ccccc21 (centres undefined),-,.,.,-,.,.,-,-
CCN(CC)C(=O)CSc1nnc(SC(C)C(=O)NC2CC2)s1 (centres undefined),-,-,-,-,-,-,-,-
CSc1ccc(C2C(C#N)=C(N)Oc3c2ccc(=O)c2c(C)oc(C)c32)cc1 (centres undefined),-,-,-,-,-,-,.,.
CCc1nc2ccc(C(=O)Nc3cccc(NS(C)(=O)=O)c3)cn2c1N(CCC(C)C)CCN(C)C,-,-,-,-,.,-,.,.
CC(C)(CN1CCCC1)NS(=O)(=O)c1ccccc1,-,-,-,-,-,-,-,-
COc1cccc(NC(=O)N2CCCC2C(=O)NCc2ccc(Cl)cc2)c1 (centres undefined),-,-,-,-,-,-,-,-
O=C(CCN1C(=O)c2ccccc2S1(=O)=O)Nc1ccc2c(c1)OCCO2,-,-,-,-,-,-,-,-
COc1ccc(-c2ccc3[nH]c4c(c3c2)CCN2C[C@@H]([C@H](C)O)[C@@H](N(C)C(=O)Nc3cc(Cl)cc(Cl)c3)C[C@@H]42)cc1,-,-,-,+,.,-,-,-
COCCNC(=O)c1ccc2c(c1)ncn2-c1cccc(C)c1,-,-,-,-,-,-,.,.
CC(C)N(C(=O)[C@H]1C[C@H](CC(=O)NCCC2=CCCCC2)C(=O)N2CCc3c([nH]c4cc(-c5ccco5)ccc34)[C@]12C)C(C)C,-,-,-,-,-,-,-,-
c1ccc2c(c1)NCCS2,-,-,-,+,-,-,-,-
CC(C)(C)NC(=O)C(c1ccc(C(F)(F)F)cc1)n1c(=O)c(-c2ccco2)nc2ccccc21 (centres undefined),-,.,.,-,.,.,.,.
O=[N+]([O-])c1ccc(N/N=C\c2ccccc2OCc2ccccc2)cc1,-,-,-,+,-,-,-,-
Oc1ccc(C=NN=C2c3ccccc3-c3ccccc32)c(O)c1,-,-,-,-,-,-,.,.
Cc1nn(C)cc1S(=O)(=O)N1CCN(c2ccccc2)CC1,-,-,-,-,-,-,.,.

# Bioassay records deposited in PubChem by several laboratories.
